Data: PubChem BioAssay (Tox21)
Results filed as inconclusive are left out. Unmarked numbers belong to inactive results. The source made the active and inactive calls. Calls come from the whole dose curve; as a rule, active = well fitted cell-killing curve with a large enough effect in the repeat runs; inconclusive = weak or mixed curves, or effect the other way; inactive = flat fitted curve, though single readings scatter.

Experiment: cAMP Responsive Elements (CRE) small molecule agonists, cell-based qHTS assay: qHTS cell viability counter screen (AID 2060914); note: nearly all actives have a fitted effect of over 50% in size
Conditions: CRE-bla HEK293T viability, CellTiter-Glo luminescence, 5 h; series mostly up to 92.4 µM; activity change, negative = cytotoxicity: at the top concentration
Outline: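 Cells are seeded and incubated 18 h, treated with compounds in DMSO for 3 h, read for the bla reporter, then given CellTiter-Glo; luminescence is measured after 30 min at room temperature.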
% is set by controls: 0 for no effect and ±100 for the full control effect.

In order of falling “activity change, negative = cytotoxicity” value:
1. O=C(O)CNc1ccccc1  5.88%
2. CCOC(=O)COC(=O)c1ccccc1C(=O)OCC  1.94%
3. CCCC(=O)OC(=O)CCC  0.905%
4. O=C=Nc1cccc(C(F)(F)F)c1  0.159%
5. CCOC(=O)NCCOc1ccc(Oc2ccccc2)cc1  -0.0289%
6. O=Cc1ccc(Cl)cc1  -0.942%
7. CC(CO)(CO)CO  -2.14%
8. CCCCCC[C@@H](O)C/C=C\CCCCCCCC(=O)OC  -2.83%
9. O=C(O)C[C@H](NC(=O)OCc1ccccc1)C(=O)O  -3.11%
10. C1CCSC1  -7.16%
11. O=C(c1ccccc1)c1ccc(O)cc1  -7.3%
12. CCc1ccc(C)nc1  -10.3%
13. C=CCOC(=O)COCCC(C)C  -13.7%
14. COC(=O)Nc1ccc(Cl)c(Cl)c1  -27.7%

With `Nc1ccc(Cl)cc1Cl` the Potency was “inactive”.
With `O=C(CC(C(=O)OC1CCCCC1)S(=O)(=O)O)OC1CCCCC1` (stereo not given) the Potency was “inactive”.
In the case of `Cn1cnc2c1c(=O)[nH]c(=O)n2C`, the Potency is reported as “inactive”.
With `Nc1ccc(Cl)c(N)c1` the Potency was “inactive”.
With `COC(=O)c1ccc(C)cc1` the Potency was “inactive”.
For `NC(=S)NNC(N)=S`, the Potency was “inactive”.
In the case of `O=C1CC2(CCCC2)CC(=O)N1CCCCN1CCN(c2ncccn2)CC1`, the Potency is reported as “inactive”.
In the case of `CN1CCc2cccc3c2[C@H]1Cc1ccc(O)c(O)c1-3`, the Potency is reported as “inactive”.
With `O=C(OCc1ccccc1)c1ccc(O)cc1` the Potency was “inactive”.
In the case of `CC(C)=CCC/C(C)=C\CO`, the Potency is reported as “inactive”.

In order of rising “activity change, negative = cytotoxicity” value:
1. CC(=O)NCCCS(=O)(=O)O  -12.2% [at 42.5 µM]
2. Clc1ccc(C(Cn2ccnc2)OCc2ccc(Sc3ccccc3)cc2)c(Cl)c1 (stereo not given)  -8.7% [at 42.5 µM]
3. O=C(OOC(=O)c1ccccc1)c1ccccc1  -1.57% [at 42.5 µM]
4. O=P(O)(O)C(O)(Cc1cccnc1)P(=O)(O)O  -0.87% [at 42.5 µM]
5. O=C1OC[C@H](Cc2cccc(O)c2)[C@H]1Cc1cccc(O)c1  -0.0714% [at 42.5 µM]
6. Oc1cccc(-c2c3nc(c(-c4cccc(O)c4)c4ccc([nH]4)c(-c4cccc(O)c4)c4nc(c(-c5cccc(O)c5)c5ccc2[nH]5)CC4)C=C3)c1  0.308% [at 42.5 µM]
7. Nc1ccc(C(=O)Nc2ccccc2N)cc1  1.74% [at 42.5 µM]
8. Cc1ncc(CO)c(C=O)c1O  2.08% [at 42.5 µM]
9. NS(=O)(=O)c1cc2c(cc1Cl)CN(C1CCCCC1)C2=O  2.35% [at 42.5 µM]
10. CCC(C)(Oc1ccc(C2(c3ccc(OC(C)(CC)C(=O)O)cc3)CCCCC2)cc1)C(=O)O (stereo not given)  2.98% [at 42.5 µM]
11. CN1CCN(N)CC1  3.32% [at 42.5 µM]
12. CC1(C)CCC(C)(C)c2cc(NC(=O)c3ccc(C(=O)O)cc3)ccc21  4.1% [at 42.5 µM]
13. CN(C)CCCN1c2ccccc2Sc2ccccc21  8.6% [at 42.5 µM]
14. CCN1C(=O)c2ccccc2C1Nc1ccc(OCCN2CCCCC2)cc1 (stereo not given)  9.4% [at 42.5 µM]

Compound `CN(C)C(=O)NC1(c2ccccc2)CCN(CCC[C@]2(c3ccc(Cl)c(Cl)c3)CCCN(C(=O)c3ccccc3)C2)CC1` has an activity change, negative = cytotoxicity of -0.87% [at 18.9 µM].

In the case of `O=S(=O)(O)c1ccc2c(N=Nc3ccc(S(=O)(=O)O)c4ccccc34)c(O)c(S(=O)(=O)O)cc2c1`, the activity change, negative = cytotoxicity is reported as 0.372% [at 8.39 µM].
